# Test results taken from PubChem BioAssay (NCI).
# “And” between values parts separate entries of the source, which are not always exact repeats. Equal entries are not always repeated. Compounds without any hit were thinned out: in the full panel of roughly 83,000, 20% have a hit.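 Activity criterion: percent growth below 10, measured after cells in 96-well plates were exposed to a single compound concentration for 48 hours.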 Values without a mark were called inactive. The source made the active and inactive calls.
# Test system: NCI-H460 lung
# Assay: NCI-60 one-dose screen, 48 h (100 = growth as untreated, 0 = no growth, -100 = all killed)
# Settings: 10 µM unless noted
row,Structure (SMILES),growth
1,CCOc1cccc(/C(N)=N/C(N)=N/c2nc3ccccc3s2)c1,70.4%
2,O=C(CCl)Nc1ccc(NC(=O)c2cc(Cl)ccc2O)c(Cl)c1,67.1%
3,Clc1ccc(CSc2nnc(-c3ccc(Cl)cc3)n2-c2ccccc2)cc1,85.8%
4,CC(C)(C)OC(=O)NCc1ccc(CNc2c([N+](=O)[O-])cnc3ccccc23)cc1,70.1%
5,NS(=O)(=O)c1ccc(Nc2nc(N/N=C/c3ccc4c(c3)OCO4)nc(Nc3ccccc3)n2)cc1,2.83% (active)
6,Cc1cc(=O)oc2cc(OCCCOc3ccc(/C=C/C(=O)Nc4ccc(Br)cc4)cc3)ccc12,9.24% (active)
7,CNC(=O)c1cc(N2CCc3cc(NC(=O)Nc4ccc(N5CCOCC5)c(C(F)(F)F)c4)ccc32)ccn1,9.77% (active)

# Test system: HOP-92 NSCLC
# Assay: as above
# Settings: 10 µM unless noted
row,Structure (SMILES),growth
1,Cc1ccc2c(n1)C(=O)C(Cl)=C(Nc1ccc(C#N)cc1)C2=O,126%
2,CC(C)(O)c1cncc(-c2ccc3ncc(C#N)c(N4CCc5cc(F)c(Cl)cc54)c3c2)c1,-8.73% (active)
3,O=c1c2ccccc2cc2n1CCN=C2c1ccccc1,81%
4,O=C(CN1CCN(c2cc(=O)[nH]c3ccc(F)cc23)CC1)N(c1ccccc1)c1ccccc1,98.4%
5,CCc1cc(OC(=O)N2CCC(N3CCCCC3)CC2)ccc1Nc1cc(-c2ccc(-n3cccn3)cc2)[nH]n1,103%
6,CCCC/C(=C\c1ccc(O)c(O)c1)C(=O)NC(Cc1ccccc1)C(=O)C(=O)NCCc1ccc(OC)cc1 (configuration not stated),86.2%
7,CN(C)c1ccc(-c2cc(-c3c[nH]c4ccccc34)nc(N)c2C#N)cc1,27.5%
8,COc1cc(C(=O)c2cc(C(C)=O)c3ccc(C)cn23)cc(OC)c1OC,97%
9,CCOC(=O)c1ccccc1NC1=C(Cl)C(=O)c2nc(C)ccc2C1=O,118%
10,CN(C)S(=O)(=O)c1ccc(-c2nc(C(Cl)Cl)nc3cc(-c4ccccc4)nn23)cc1,79%
11,CN1CCN(c2ccc(Nc3nc(NCCCNS(=O)(=O)c4ccc(Cl)cc4)c4sccc4n3)cc2)CC1,49.4%
12,O=C1[C@@H]2Cc3c([nH]c4ccccc34)[C@H](c3ccc(Cl)cc3)N2C(=O)CN1C1CCN(Cc2ccccc2)CC1,41.4%
13,CN1CCN(CCNc2nc(-c3cccc(NS(=O)(=O)c4cccc5c(N(C)C)cccc45)c3)cs2)CC1,39.7%
14,C#C[C@]1(O)CC[C@H]2[C@@H]3CC=C4c5sc(Nc6ncccc6C)nc5CC[C@]4(C)[C@H]3CC[C@@]21C,20.5%
15,CC(=O)N(O)CCCCCNC(=O)CCC(=O)N(O)CCCCCNC(=O)CCC(=O)N(O)CCCCCN(CCCCCCCCCC[P+](c1ccccc1)(c1ccccc1)c1ccccc1)CCCCCCCCCC[P+](c1ccccc1)(c1ccccc1)c1ccccc1,-18.4% (active)
16,O=C1Nc2ccccc2/C1=N\c1nnc(-c2ccccc2)o1,72.2%
17,CCCCCCCCCC(=O)NC(C)(C)C(=O)N1CCC[C@H]1C(=O)N[C@@H](CC(C)C)C(=O)N[C@@](C)(CC)C(=O)N[C@@H](CCC(N)=O)C(=O)N[C@H](CCC(N)=O)C(=O)NC(C)(C)C(=O)NC(C)(C)C(=O)N[C@@H](CCC(N)=O)C(=O)N[C@H](CC(C)C)C(=O)N[C@H](CO)CC(C)C,-91.1% (active) and -43.9% (active)
18,Fc1cccc(Cl)c1/C=N/Nc1nc(N/N=C/c2c(F)cccc2Cl)nc(N2CCCCC2)n1,-1.32% (active)
19,Cc1ccc(/C(N)=N/C(N)=N/c2nc3ccccc3s2)cc1,122%
20,CCc1cc2c(cc1Cl)nc1c(=O)[nH]c(=O)nc-1n2CCOCC(C)(C)C,110%

row,Structure (SMILES),growth
1,Cc1csc(/N=C(N)/N=C(\N)c2cccc(Br)c2)n1,69.9%
2,Brc1cccc(-c2cc(-c3cnc4c(c3)OCCO4)n[nH]2)c1,101%
3,CN(C)CC(=O)Nc1nc(-c2cccc(NS(=O)(=O)c3cccc4c(N(C)C)cccc34)c2)cs1,60.8%
4,O=C(/C=C/c1cc(Cl)ccc1Cl)Nc1ncc(Cc2ccc(Cl)cc2)s1,-10.6% (active)
5,Nc1ncc(-c2ccc3ncnc(NCc4ccccc4)c3c2)cn1,8.86% (active)
6,Cc1ccc(-c2cc3nc(C(Cl)Cl)nc(-c4ccc(S(=O)(=O)N(C)C)cc4)n3n2)cc1,128%
7,CCN(CC)CCOc1ccc(C(=C(c2ccccc2)C2CCCC2)c2ccc(OCCN(CC)CC)cc2)cc1,-30.8% (active)
8,COC(=O)c1cccc(NC2=C(Cl)C(=O)c3nc(C)ccc3C2=O)c1,121%
9,COc1cc(/C=N\NC(=O)c2ccc3nc(-c4ccc(Br)cc4)[nH]c3c2)cc(OC)c1OC,34.4%
10,NC1=NC2(CCCC2)N(c2ccc(S(=O)(=O)Nc3nccs3)cc2)C(N)=N1,113%
11,N#C/C(=N\Nc1ccc(F)cc1)C(=O)Nc1cc(-c2ccccc2)nn1-c1ccccc1,-21.3% (active)
12,Cc1ccc(S(=O)(=O)c2nc(-c3ccc(F)cc3)oc2S(C)(=O)=O)cc1,63%
13,CC(O)c1cccc(/C(N)=N/C(N)=N/c2nc3ccccc3s2)c1 (configuration not stated),97.6%
14,CCOc1cccc(/C(N)=N/C(N)=N/c2nc3ccccc3s2)c1,105%
15,O=C(CCl)Nc1ccc(NC(=O)c2cc(Cl)ccc2O)c(Cl)c1,127%
16,Clc1ccc(CSc2nnc(-c3ccc(Cl)cc3)n2-c2ccccc2)cc1,89.5%
17,CC(C)(C)OC(=O)NCc1ccc(CNc2c([N+](=O)[O-])cnc3ccccc23)cc1,32.1%
18,NS(=O)(=O)c1ccc(Nc2nc(N/N=C/c3ccc4c(c3)OCO4)nc(Nc3ccccc3)n2)cc1,66%
19,Cc1cc(=O)oc2cc(OCCCOc3ccc(/C=C/C(=O)Nc4ccc(Br)cc4)cc3)ccc12,53.5%
20,CNC(=O)c1cc(N2CCc3cc(NC(=O)Nc4ccc(N5CCOCC5)c(C(F)(F)F)c4)ccc32)ccn1,14.1%
